# Screening results (PubChem BioAssay)
# Hits are enriched below; roughly 2.2% of the tested compounds scored in any of these assays.
# BaF3 tox = counter-screen for JAK2V617F inhibitors: parental Ba/F3 viability inhibitors. 220,000 tested, 1.1% active. CellTiter-Glo ATP luminescence. inhibition, % at 5.6 µM;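 active = inhibition above a per-campaign cutoff, the mean inhibition of all tested compounds plus 3 SD, cut at about 27% in these data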;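 also: 0% = DMSO wells and 100% = JAK Inhibitor I control wells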
# IEC-6 cytotox = counter-screen for KLF5 inhibitors: cytotoxicity in IEC-6 cells; 290,000 tested, 0.78% active; inhibition, % at 5 µM; IEC-6 cytotoxicity, luminescence viability; in the data active = inhibition above about 22%;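 also: 0% = plate median of test compound wells and 100% = cytotoxic reference compound wells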
# Ba/F3 V617F tox = loss of viability in JAK2V617F-driven Ba/F3 cells; Ba/F3 EpoR-JAK2V617F viability, ATP luminescence; inhibition, % at 5.6 µM; 220,000 tested, 1.1% active;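 active = inhibition above the campaign mean plus 3 SD over all tested compounds, cut at about 24% in these data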;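 also: cytokine-independent growth of Ba/F3 cells driven by EpoR plus mutant JAK2; 0% = DMSO-treated cells and 100% = JAK inhibitor I control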
# APP 5UTR inh = APP translation inhibition. SH-SY5Y APP 5'UTR-luciferase reporter, luminescence. inhibition, % at 2 µM. 190,000 tested, 0.82% active;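 active = inhibition above a set limit, derived from the sample mean plus 3 SD, cut at about 45% in these data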
# KLF5 inh = suppresses KLF5 promoter-driven expression; DLD-1 KLF5 promoter-luciferase reporter, luminescence; inhibition, % at 5 µM; 290,000 tested, 0.23% active; AID 1700;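 active = inhibition above a per-plate limit of that plate's mean compound inhibition plus 3 SD, cut at about 60% in these data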;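 also: 0% = DMSO wells and 100% = LY294002 at 200 µM; higher means less KLF5 promoter-driven luciferase light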
# aSyn UTR inh = 5' untranslated region of α-synuclein, MLPCN primary screen | 300,000 tested, 0.82% active | alpha-synuclein 5'UTR reporter, inhibitor activity | inhibition, % (tested at 7.5 µM); in the data active = inhibition above about 60%;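 also: H4 neuroglioblastoma cells stably carrying SNCA 5'UTR luciferase fusion; 0% = DMSO wells and 100% = positive control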
# BaF3 parental 2 = reduces parental Ba/F3 viability, JAK2V617F counter-screen. 580 tested, 31% active. shares compounds with Ba/F3 V617F tox. inhibition, % at 5.6 µM. CellTiter-Glo luminescence; cells kept alive by added IL-3;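 active = cell growth inhibition above the hit limit set in the earlier mutant JAK2 cell screen, cut at about 27% in these data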;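 also: plate controls were DMSO-treated cells for no effect and JAK Inhibitor I control wells for full effect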
# JAK2V617F conf = Ba/F3 EpoR-JAK2V617F viability loss, confirmation; shares compounds with Ba/F3 V617F tox; AID 1521; 580 tested, 66% active; CellTiter-Glo luminescence; inhibition, % at 5.6 µM;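 active = mean inhibition above the hit cutoff derived in the earlier primary screen, cut at about 25% in these data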;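 also: 0% = DMSO-treated cells and 100% = JAK inhibitor I control wells; higher means lower luminescence from reduced cell ATP and viability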
# * marks the source's active call; other numbers are inactive results; ? = inconclusive; / = no result shown.
SMILES,BaF3 tox,IEC-6 cytotox,Ba/F3 V617F tox,APP 5UTR inh,KLF5 inh,aSyn UTR inh,BaF3 parental 2,JAK2V617F conf
Nc1cccc(C2=Nc3cccc4cccc(c34)N2)c1,7,-6,53*,4,-2,-17,-7,-10
CCOC(=O)c1ccc(NC(=O)NCCc2ccccc2OC)cc1,0,-2,64*,-27,-1,8,-6,-10
Oc1ccc(-c2csc(-c3ccccc3)n2)cc1O,23,6,57*,-53,-141,-224,27*,93*
CC1CCC(C(C)C)C(OCC(O)CN2CCCC(C)C2)C1 (stereo not given),6,-8,-1,-6,-30,-43,/,/
C/C(=N\Nc1nc(N2CCCCC2)nc(N2CCOCC2)n1)c1ccccc1O,10,-1,-2,38,-1,-45,/,/
COCCCC1CCN(C(=O)C2CCC(=O)N(CC3CCCCC3)C2)CC1 (stereo not given),/,-3,/,/,-23,-1,/,/
C=CCCC(=O)NC1CCCc2c1cnn2-c1ccccc1F (stereo not given),/,2,/,/,-26,3,/,/
O=C1C=C(Nc2ccc(Cl)cc2)C(=O)N1c1ccc(Cl)cc1,4,3,-1,-1,-15,-23,/,/
O=C(CNC(=O)C(c1ccccc1)c1ccccc1)N/N=C/c1cccnc1,2,4,1,/,-24,-6,/,/
CCOc1ccccc1NC(=O)CCCNC(=O)Cn1cnc2sc(C)c(C)c2c1=O,/,5,/,/,-1,17,/,/
CC1CCCCC12NC(=O)N(CC(=O)Nc1ccc3[nH]c(=O)[nH]c3c1)C2=O (stereo not given),/,/,/,/,/,3,/,/
CC(=O)c1ccc(N2CCN(C(=O)c3ccc4ccccc4n3)CC2)cc1,11,-3,76*,5,0,33,-2,-5
COc1cc(-c2noc(C)c2C#CCO)cc(OC)c1OC,/,5,/,/,-12,13,/,/
Nc1nc(=S)c2ncn(C3OC(CO)C(O)C3O)c2[nH]1 (stereo not given),25,10,45*,/,-27,18,7,30*
COC(=O)c1ccc(NC(=O)CCN2C(=O)CSC2=O)cc1,4,1,1,8,-7,-1,/,/
Cc1ccc(Nc2n[nH]c(C)c2[N+](=O)[O-])cc1,6,-4,0,-54,-146,-221,/,/
CCOc1ccc(NCCC#N)cc1,4,-4,44*,-17,-18,-22,-4,-9
O=C(CN(CCc1ccccc1)S(=O)(=O)c1ccc(Cl)cc1)N/N=C/c1ccccc1C(=O)O,7,0,7,6,-21,4,/,/
Oc1ccccc1/C=N/Nc1nc2ccccc2o1,6,10,44*,/,23,31,65*,74*
Cc1ccc(N(C(=O)c2csnn2)C(C(=O)NCc2ccccc2)c2cccnc2)cc1 (stereo not given),/,6,/,/,-33,-2,/,/
COC(=O)c1ccccc1NC(=O)C(=O)NCc1ccncc1,8,2,3,-13,-38,2,/,/
CC1=CC(C)(C)Nc2ccc(OC(=O)CN3C(=O)CCC3=O)cc21,4,4,4,26,-10,31,/,/
O=C(NC1(C(F)(F)F)Oc2ccccc2O1)N1CCCC1,23,7,40*,15,2,-44,10,36*
COC(=O)c1cn(NC(=O)c2cc([N+](=O)[O-])ccc2F)c(=O)c2ccccc12,24,6,36*,23,32,3,41*,97*
COC1(OC)C(/C=C/c2ccc(Cl)cc2)C(C#N)(C#N)C1(OC)OC (stereo not given),13,20,81*,10,21,-51,2,73*
SMILES,BaF3 tox,IEC-6 cytotox,Ba/F3 V617F tox,APP 5UTR inh,KLF5 inh,aSyn UTR inh,BaF3 parental 2,JAK2V617F conf
CCCCc1ccc(NC(=O)CSC2=C(C#N)C(c3ccco3)C3=C(CCCC3=O)N2)cc1 (stereo not given),5,-6,-1,11,-22,24,/,/
COc1cc2nc(CN(C)Cc3ccc(OC)c(OC)c3OC)[nH]c(=O)c2cc1OC,6,-3,-1,-22,-34,-90,/,/
CC(=O)n1cc(N(C(=O)CCl)c2ccc(Cl)cc2)c2ccccc21,13,9,98*,/,-24,103*,104*,98*
Cc1cccc(CN(C(=S)Nc2c(C)cccc2C)c2cccnc2)c1,-1,5,102*,-19,2,-32,-5,13
CCOc1ccc(C(=O)C[n+]2cccc3cc(C)ccc32)cc1,/,1,/,/,-10,5,/,/
CCOc1ccc(C(=O)C(CN2CCOCC2)c2ccccc2)cc1 (stereo not given),8,3,59*,67*,-11,-23,19,98*
Oc1ccc(C=Nc2cccc3ncccc23)c(O)c1,16,18,52*,12,-21,-21,-2,-4
COC(=O)c1ccc(NC(=O)C(C)Oc2ccccc2)cc1 (stereo not given),4,-3,26*,-16,-15,10,-7,-17
Cc1ccc(C)c(-n2c(=O)c(C#N)cc3c(=O)n4ccccc4nc32)c1,21,-2,61*,-3,-9,5,-2,-5
Cc1ccc(Cn2ccsc2=NC(=O)CCl)cc1,4,93*,69*,-1,-31,/,3,97*
CCn1c2ccccc2c2nnc(SCC(=O)Nc3c(C)n(C)n(-c4ccccc4)c3=O)nc21,2,6,0,-26,-6,13,/,/
O=C(Nc1ccc(Cl)cc1F)c1cccc2ccccc12,/,6,/,/,-41,-63,/,/
CC1(C)N=C(N)N=C(N)N1c1ccc(F)cc1F,36*,3,29*,-17,11,11,/,/
C#CC[N+](C)(C)CC#Cc1ccccc1,11,2,39*,-20,-50,9,3,42*
Cc1csc(NC(=O)c2cc3c(C)nn(Cc4ccccc4Cl)c3s2)n1,10,1,36*,0,-24,31,24,27*
c1ccc(Sc2cccc3ccccc23)c(CNC2=NCCN2)c1,10,9,34*,-12,-12,?,39*,48*
Cc1ccc(-c2nc(C=Nc3ccc(O)cc3)c(O)o2)cc1,19,5,38*,66*,-11,-95,28*,83*
Cc1cccc(OCC(=O)Nc2cc(C)c(C)cc2O)c1,4,-2,-1,-14,-1,-112,/,/
C=CCn1c(SCC(=O)c2ccc(O)c(O)c2)nnc1-c1ccccc1OC,11,3,34*,2,15,9,0,14
C=CCOc1c(Br)cc(CNc2ccc3[nH]c(=O)[nH]c3c2)cc1OCC,8,8,32*,3,-1,3,35*,74*
